From PubChem BioAssay
Pf growth 48h: Primary qHTS for delayed death inhibitors of the malarial parasite plastid, 48 hour incubation; P. falciparum luciferase growth in erythrocytes, 48 h; Potency, µM (top dose mostly 28.7 µM), for inactives: at the highest dose activity change, negative = inhibition, usual class: inhibitors; actives 5.9% (n = 310,000); note: % is set by controls: 0 for no effect and ±100 for the full control effect
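First compound was added to culture medium, then infected red cells at 0.1% parasitemia and 2% hematocrit (final). After incubation at 37 C under 5% CO2, luciferase detection reagent was dispensed and light output recorded.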
Pf growth 96h: Primary qHTS for delayed death inhibitors of the malarial parasite plastid, 96 hour incubation; Potency, µM (highest dose often 28.7 µM), for the others: at the highest dose activity change, negative = inhibition, actives largely listed as inhibitors; P. falciparum luciferase reporter growth, 96 h; actives 6.9% (n = 320,000); AID 504834, 2011; note: % is set by controls: 0 for no effect and ±100 for the full control effect
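P. falciparum expressing integrated firefly luciferase, in erythrocytes at 2% hematocrit, 0.05% parasitemia, incubated with compounds 96 h at 37 C, 5% CO2. Growth inhibition read as loss of luminescence; two-generation exposure targets delayed-death apicoplast inhibitors.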
RE007 growth inh: qHTS Assay for Inhibitors of the HIV-1 protein Vpr; actives 0.21% (n = 360,000); S. pombe RE007 Vpr strain, BacTiter-Glo ATP luminescence, 24 h; Potency, µM (highest dose often 92.2 µM), for the others: at the top dose activity change, negative = less growth, most hits filed as inhibitors; active = well fitted falling curve with a large enough effect; inconclusive = small, poorly fitted or top-dose-only effect; inactive = no such curve, though single readings can be large or run the other way; note: % is set by controls: 0 for no effect and ±100 for the full control effect; nearly all actives have a fitted effect of over 50% in size
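Fission yeast strain RE007, carrying one chromosomally integrated HIV-1 vpr copy, was seeded at OD 0.01 in PMG+AL medium with 23 nL pinned compound. After 24 h at 30 °C and 99% humidity, viability was read by BacTiter-Glo luminescence.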
NS1 function inh: qHTS Assay for Inhibitors of Influenza NS1 Protein Function | Potency, µM (highest dose often 46.1 µM), for the others: at the top dose activity, positive = more growth | actives 0.4% (n = 270,000) | AID 2326, 2010; calls by dose curve; note: actives are rising curves; nearly all actives have a fitted effect of over 50% in size
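Read-out: OD600 growth recovery of NS1-expressing budding yeast. Cells grown overnight at 30C in -URA glucose medium, washed, resuspended and diluted 1:100 in 2% galactose assay medium, pH 6.0. Same strain lacking NS1 served as positive control.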
SARS PLP yeast: qHTS of Yeast-based Assay for SARS-CoV PLP; S. cerevisiae expressing SARS-CoV PLpro, growth rescue; Potency, µM (titrated, usually from 32.9 µM), inactives show at the highest dose activity, positive = growth rescue, hits mostly activators; actives 0.19% (n = 330,000); AID 485353, 2010; calls by dose curve; note: 0% is about no effect; nearly all actives have a fitted effect of over 55% in size
Active calls of the source: *; i = inactive; ? = inconclusive; · = not tested or not shown; [ ] = remark or other dose. This is a sample that favours compounds with a hit; in the whole collection about 9.5% have one here. Unless noted, calls come from the whole dose curve; as a rule, active = well fitted inhibition curve with a large enough effect; inconclusive = small, poorly fitted or top-dose-only effect, or another doubt; inactive = no such curve, though single readings can be large or run the other way. Potency is the fitted concentration of half-maximal effect.

SMILES | Pf growth 48h | Pf growth 96h | RE007 growth inh | NS1 function inh | SARS PLP yeast
O=S(=O)(NCc1ccc(F)cc1)c1cccc(S(=O)(=O)N2CCOCC2)c1 | · | -20.7% | -9.6% | 0.7% | 3.6%
O=C(NCc1ccc2c(c1)OCO2)C1CCN(S(=O)(=O)c2ccc(F)cc2)CC1 | 5.6% | ? | -10.4% | 12.0% | 2.5%
Cc1cc(C)c(-c2csc(NC(=O)C3=NN(c4ccccc4)C(=O)CC3)n2)c(C)c1 | ? | 9.28µM* | 5.0% | ? | 6.6%
COc1ccccc1C1CC(c2ccc(Cl)cc2)Nc2ncnn21 (stereo unspecified) | 13.1µM* | -1.3% | -4.3% | -14.7% | 1.0%
CNC(=S)N1N=C(c2ccc(C)cc2)CC1c1ccc(Cl)cc1 (stereo unspecified) | · | 8.28µM* | 21.8% | 0.6% | 16.6%
COC(=O)Nc1ccc([N+](=O)[O-])cc1OC | 25.8% | i | 34.0% | 12.5% | 0.0%
Cc1ccc(-c2nn(-c3ccccc3)cc2CC(=S)N2CCOCC2)cc1 | -28.7% | ? | 2.4% | -5.7% | -2.4%
COc1ccccc1N1CCN(C(=O)CCC(=O)Nc2nnc(CC(C)C)s2)CC1 | 0.0% | 4.4% | 3.4% | -7.8% | 22.4%
O=C(Nc1ccc(F)cc1)N(Cc1cccs1)Cc1cc2cc3c(cc2[nH]c1=O)OCO3 | ? | 41.3% | -10.6% | 7.0% | 6.2%
CCOc1ccc(C(=S)N2CCN(C)CC2)cc1 | -1.0%[5.75 µM] | ? | 0.7% | · | 7.2%
O=C(CCN1CCN(Cc2ccccc2)CC1)NNC(=O)Nc1cccc([N+](=O)[O-])c1 | 9.8% | 13.1µM* | 3.7% | 6.4% | 2.4%
Cc1cc(C)cc(NC(=O)C2CCCN(S(=O)(=O)c3cnc[nH]3)C2)c1 (stereo unspecified) | 2.4% | 3.29µM* | -11.0% | -3.8% | -0.9%
O=C(NCCCN1CCCC1=O)c1cccc(S(=O)(=O)Nc2ccc(Br)cc2)c1 | ? | ? | 7.2% | · | -0.3%
Cc1ccc(N2CC(C(=O)N3CCC(c4nc5ccccc5[nH]4)CC3)CC2=O)cc1C (stereo unspecified) | ? | 10.4µM* | -15.9% | · | -4.3%
Cc1cc(C)c2cc(CN(CCN3CCCC3)C(=O)Nc3ccc(F)cc3)c(=O)[nH]c2c1 | ? | ? | -10.2% | 11.5% | 9.9%
COc1ccccc1CN1C[C@@H]2C[C@@H](c3cccc(C)c3)N3CCC[C@@]23C1=O | ? | 10.4µM* | -20.2% | 1.9% | 9.1%
CC(C)N(CCn1c(SCC(=O)Nc2cccnc2Cl)nc2ccccc2c1=O)C(C)C | ? | 5.86µM* | -5.3% | · | -0.1%
CCSc1nnc(-c2cccc(S(=O)(=O)N(CC)CC)c2)n1Cc1ccccc1 | 14.7µM* | 16.8% | 18.4% | -8.0% | 6.2%
S=C(Nc1cccc(Cl)c1)Nc1cccc2cnccc12 | 0.0% | 4.15µM* | -35.0% | -29.2% | -74.3%
COC(=O)c1ccccc1NC(=O)Cn1c(=O)n(CCC(=O)NC2CCN(Cc3ccccc3)CC2)c(=O)c2ccccc21 | 92.9% | 9.28µM* | -0.6% | -1.1% | -0.2%
NC(=O)/C=C\C(=O)Nc1cccc(C(F)(F)F)c1 | -1.3% | 35.2% | 17.8µM* | -243.0% | -52.5%
O=S(=O)(NCC(c1ccco1)N1CCCCC1)c1cccc(C(F)(F)F)c1 (stereo unspecified) | ? | 7.38µM* | -2.7% | · | 0.6%
Cc1ccc(-c2nnn(CC(=O)N(CC3CCCO3)C(C(=O)NC(C)(C)C)c3ccc(F)cc3)n2)o1 (stereo unspecified) | 10.4µM* | 11.7µM* | 6.1% | -3.2% | -3.3%
O=C(C=Cc1ccccn1)c1ccccc1 | · | · | 25.1µM* | · | ·
Cc1ccc(C)c(Cn2nnc3c(=O)[nH]c(C4CCN(S(=O)(=O)c5ccc(S(=O)(=O)NC6CC6)cc5)CC4)nc32)c1 | 2.62µM* | -0.6% | -1.3% | 19.7% | 1.7%
SMILES | Pf growth 48h | Pf growth 96h | RE007 growth inh | NS1 function inh | SARS PLP yeast
CCN(CC)S(=O)(=O)c1ccc2c(c1)c(=O)c(C(=O)NCCc1ccccc1)cn2C | ? | 1.0% | 3.1% | 2.1% | 0.1%
COc1ccc(OC)c(CN2CCN(Cc3cc(OC)c(OC)c(OC)c3)CC2)c1 | 0.0% | 13.1µM* | -5.3% | 1.6% | ·
CCOC(=O)NN=C1c2ccccc2-c2ccccc21 | 25.5% | 10.4µM* | 0.6% | -11.7% | 2.3%
COc1cnc(-c2ccccn2)nc1Oc1cccc(Cl)c1 | ? | 2.62µM* | -13.2% | -76.8% | -2.6%
CCCc1c(C(=O)N/N=C/c2ccco2)nnn1-c1nonc1N | 50.0% | 55.7% | 5.4% | 4.0% | -0.8%
CNC(=S)NCc1ccc2[nH]c(C)cc2c1 | -1.3% | 0.0% | -11.3% | · | -1.2%
Cc1cc(O)c2c(c1)CC1C3CCC4CC(=O)CCC4(C)C3CC(=O)C21C (stereo unspecified) | · | · | -13.1% | · | ·
CCOc1ccc(-c2nnn(CC(=O)c3ccc4c(c3)OCCO4)n2)cc1OCC | -11.3% | 14.7µM* | 3.3% | 0.5% | -3.0%
CCOC(=O)c1cnc2ccc(C(=O)OC)cc2c1Nc1ccc2c(c1)OCCO2 | ? | 10.4µM* | 11.6% | 0.5% | 1.0%
O=C(CN1CCN(Cc2ccc3c(c2)OCO3)CC1)NCC(F)(F)F | 3.2% | -0.2% | 26.6% | -5.6% | 3.0%
CCCCc1nnc(SCC(=O)Nc2nccs2)n1C | 22.8% | 10.4µM* | 0.4% | 1.9% | -2.3%
COc1ccc(-c2nnc(NC(=O)c3ccc(S(=O)(=O)N4CCCc5ccccc54)cc3)o2)cc1 | 11.7µM* | ? | -13.7% | -43.8% | 9.7%
CC1(C)Cc2nc(NC3CCCCC3)c(C#N)cc2CO1 | 9.28µM* | 15.0% | -21.5% | 1.7% | 0.6%
Nc1nc(Sc2c([N+](=O)[O-])cc(C(F)(F)F)cc2[N+](=O)[O-])n[nH]1 | ? | ? | -9.0% | 2.9% | 0.8%
CCN(C(=O)CSc1nc2cc(C(=O)OC)ccc2c(=O)n1Cc1ccco1)c1cccc(C)c1 | 4.65µM* | -6.9% | 12.2%[3.69 µM] | -2.5% | 3.2%
CC(=O)Nc1ccc(S(=O)(=O)Nc2ccccc2C(=O)N2CCCCC2)cc1 | -25.5% | 0.0% | -12.1% | 28.1% | 10.6%
O=C(Nc1nc2ccccc2n1CCOc1ccccc1)c1ccco1 | 2.94µM* | 2.94µM* | -2.9% | -26.0% | 0.2%
CS(=O)(=O)N(Cc1ccccc1)c1ccc(C(=O)Nc2ccccc2C(=O)O)cc1 | ? | 13.6% | -16.2% | 16.1% | -3.1%
